Assays:
Conditions in all cases: concentration: 1 μM, replicates: in singlicate; n = 1
SRPK1 = system: SRPK1
SRPK2 = system: SRPK2
SRPK3 = system: SRPK3
STK16 = system: STK16
STK33 = system: STK33
STK35 = system: STK35
STK36 = system: STK36
STK39 = system: STK39
SYK = system: SYK
SgK110 = system: SgK110
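Note: KINOMEscan kinase panel screen.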

| SMILES | %Inh (SRPK1) [%] | %Inh (SRPK2) [%] | %Inh (SRPK3) [%] | %Inh (STK16) [%] | %Inh (STK33) [%] | %Inh (STK35) [%] | %Inh (STK36) [%] | %Inh (STK39) [%] | %Inh (SYK) [%] | %Inh (SgK110) [%] |
| --- | --- | --- | --- | --- | --- | --- | --- | --- | --- | --- |
| COc1cc2ncn(-c3cc(OCc4ccncc4)c(C(N)=O)s3)c2cc1OC [GSK336313] | 23 | 0 | 0 | 25 | 0 | 0 | 0 | 4 | 26 | 0 |
| O=C(NCc1cccs1)c1cc(C(=O)c2c(Cl)cccc2Cl)c[nH]1 [GW823670] | 0 | 0 | 0 | 0 | 0 | 0 | 10 | 0 | 6 | 14 |
| COc1cccc(-n2cnc3c(N)ncnc32)c1 [SKF-97416] | 2 | 6 | 0 | 16 | 12 | 0 | 0 | 29 | 4 | 0 |
| Cc1nc(N(C)[C@H]2CN(C(=O)CC#N)CC[C@H]2C)c2cc[nH]c2n1 | 26 | 0 | 1 | 0 | 0 | 0 | 0 | 0 | 0 | 0 |
| Cc1cccc(-c2nc(Nc3ccc4c(cnn4C)c3)c3ccccc3n2)n1 [GW876731] | 0 | 0 | 0 | 5 | 0 | 0 | 2 | 33 | 24 | 6 |
| COc1ccc(-n2cnc3c(N)ncnc32)cc1 [SKF-97236] | 28 | 0 | 15 | 38 | 20 | 0 | 0 | 0 | 18 | 0 |
| Cc1ccc(Oc2ccc(Nc3ncnc4cc[nH]c34)cc2C)cn1 | 0 | 0 | 0 | 27 | 0 | 0 | 13 | 15 | 11 | 0 |
| CCC(=O)c1c(-c2ccccc2)c2cc(Cl)ccc2c(=O)n1Cc1cc(S(C)(=O)=O)n(CC(F)F)n1 | 0 | 2 | 0 | 0 | 0 | 0 | 0 | 0 | 0 | 31 |
| O=C(Nc1n[nH]c2nc(-c3ccccc3)c(Cl)cc12)C1CC1 [SB-734909] | 0 | 27 | 15 | 1 | 0 | 32 | 6 | 0 | 0 | 23 |
| Fc1cccc(CSc2nnc(-c3ccc4c(c3)CCO4)o2)c1 | 1 | 0 | 16 | 0 | 6 | 0 | 16 | 16 | 0 | 13 |
| O=C(Nc1n[nH]c2nc(-c3ccccc3)c(Br)cc12)C1CC1 [SB-708998] | 36 | 0 | 17 | 0 | 14 | 0 | 38 | 4 | 13 | 13 |
| CCC(=O)c1c(-c2ccccc2)c2cc(Cl)ccc2c(=O)n1Cc1cc(S(C)(=O)=O)n(CC(N)=O)n1 | 0 | 0 | 0 | 16 | 17 | 0 | 0 | 0 | 9 | 0 |
| OCCCNc1nccc(-c2c(-c3cccc(C(F)(F)F)c3)nn3cc(C(F)(F)F)ccc23)n1 [GW630813] | 7 | 2 | 0 | 8 | 0 | 0 | 55 | 0 | 0 | 0 |
| O=c1cc(N2CCOCC2)nc2n(Cc3ccc(F)c(Cl)c3)ccn12 [GSK2297099] | 0 | 0 | 0 | 24 | 0 | 0 | 0 | 0 | 7 | 8 |
| Cc1nnc(-c2ccc(C)c(-c3ccc(C(=O)O)cc3)c2)o1 [GW608005] | 35 | 0 | 7 | 0 | 0 | 0 | 0 | 1 | 0 | 0 |
| CCCC(=O)Nc1n[nH]c2ncc(-c3cccc4ccccc34)cc12 [SB-642057] | 16 | 0 | 0 | 24 | 0 | 4 | 0 | 6 | 0 | 0 |
| Cc1cc(Nc2nc(-c3cccc(C)n3)nc3ccccc23)ccn1 [GW872411] | 0 | 0 | 13 | 0 | 0 | 3 | 0 | 0 | 0 | 0 |

| SMILES | %Inh (SRPK1) [%] | %Inh (SRPK2) [%] | %Inh (SRPK3) [%] | %Inh (STK16) [%] | %Inh (STK33) [%] | %Inh (STK35) [%] | %Inh (STK36) [%] | %Inh (STK39) [%] | %Inh (SYK) [%] | %Inh (SgK110) [%] |
| --- | --- | --- | --- | --- | --- | --- | --- | --- | --- | --- |
| CCS(=O)(=O)c1ccc(OC)c(Nc2ncc(-c3ccc(F)cc3)o2)c1.Cl [GW591947] | 30 | 0 | 0 | 1 | 12 | 0 | 0 | 11 | 48 | 0 |
| FC(F)(F)c1ccc(-c2ncn(CCCN3CCOCC3)c2-c2ccncc2)cc1 [SB-217780] | 0 | 6 | 6 | 9 | 0 | 0 | 10 | 19 | 0 | 0 |
| COc1ccc(Nc2nccc(N3CCC(NS(=O)(=O)c4ccc(NC(C)=O)cc4)C3)n2)cc1 (stereo not shown) [GSK1379729] | 35 | 0 | 63 | 19 | 10 | 14 | 3 | 2 | 35 | 4 |
| Cc1nnc(-c2ccc3ncn(-c4ccc(S(C)=O)cc4)c3c2)o1 (stereo not shown) | 0 | 0 | 0 | 29 | 0 | 0 | 22 | 0 | 0 | 2 |
| Cc1cccc(-c2cc(-c3c[nH]nc3-c3ccccn3)ccn2)c1 [GW679395] | 3 | 0 | 0 | 21 | 0 | 0 | 64 | 30 | 16 | 64 |
| CCc1nc(-c2cccc(C)c2)c(-c2ccncc2)s1 | 0 | 0 | 15 | 23 | 0 | 0 | 15 | 0 | 23 | 0 |
| CCC(=O)c1c(-c2ccccc2)c2cc(Cl)ccc2c(=O)n1Cc1cc(C(=O)NC2CC2)n(C)n1 | 0 | 19 | 0 | 6 | 0 | 51 | 0 | 13 | 0 | 11 |
| CN1C(=O)C(Nc2ccccc2)=C(c2ccccc2)C1=O [SB-300079] | 0 | 0 | 0 | 0 | 9 | 0 | 0 | 0 | 3 | 0 |
| C[C@@H]1CC[C@H](C(=O)NC2CCCCC2)CN1c1cc(-c2ccc3c(N)n[nH]c3c2)nc(N)n1 [GSK2291363] | 77 | 5 | 36 | 21 | 57 | 0 | 0 | 0 | 37 | 0 |
| Cc1ccccc1COc1cc(-n2cnc3cc(Cl)ccc32)sc1C(N)=O [GW813349] | 10 | 34 | 10 | 0 | 30 | 0 | 30 | 0 | 9 | 0 |
| CCn1c(-c2nonc2N)nc2ccccc21 [SB-693162/GW549034] | 0 | 0 | 24 | 23 | 15 | 0 | 0 | 37 | 0 | 0 |
| COc1ccc(-c2cc3c(C)nc(N)nc3n([C@H]3CC[C@H](OCCO)CC3)c2=O)cn1 | 0 | 0 | 0 | 0 | 0 | 8 | 0 | 0 | 1 | 25 |
| Nc1n[nH]c2ncc(-c3ccccc3)cc12 [SB-517081] | 0 | 12 | 12 | 22 | 0 | 0 | 0 | 0 | 8 | 0 |
| COc1cc2ncn(-c3cc(OCc4ccc(S(C)(=O)=O)cc4)c(C(N)=O)s3)c2cc1OC [GW869979] | 25 | 0 | 13 | 2 | 27 | 0 | 0 | 0 | 0 | 0 |
| COc1cc2nccc(Nc3cccc(Oc4ccccc4)c3)c2cc1OC.Cl [GW284543] | 65 | 0 | 0 | 0 | 0 | 0 | 0 | 1 | 37 | 0 |
| COc1cc(Nc2nccc(N3CCC(NC(=O)C(C)c4ccc(Cl)cc4)C3)n2)cc(OC)c1OC (stereo not shown) [GSK1379757] | 26 | 3 | 52 | 39 | 0 | 0 | 0 | 0 | 20 | 0 |
| Nc1nc(N)c2nc(-c3ccccc3)[nH]c2n1 [SKF-12778] | 37 | 0 | 22 | 1 | 19 | 5 | 0 | 11 | 43 | 0 |
